# Assay results reported in PubChem BioAssay (NCATS).
# Inconclusive results are not listed. The source made the active and inactive calls. Calls come from the whole dose curve; as a rule, active = well fitted inhibition curve with a large enough effect; inconclusive = small, poorly fitted or top-dose-only effect; inactive = no such curve, though single readings can be large or run the other way.
# Target: Aldehyde dehydrogenase 1A1 (Homo sapiens) (UniProt P00352)
# Assay: qHTS for Inhibitors of the Aldehyde Dehydrogenase Family (ALDH1A1) Confirmatory screens (AID 2061316); note: nearly all actives have a fitted effect of over 65% in size
# Details: ALDH inhibition qHTS; series mostly up to 47.3 µM
# Potency is the fitted concentration of half-maximal effect.
row,Compound,Potency
1,COc1cccc(CNc2ccc(S(=O)(=O)Nc3cccs3)cc2)c1O,0.634 µM (active)
2,Cc1ccc([S+](=O)([O-])Nc2nn3c(=O)c4ccccc4nc3s2)cc1C,12.7 µM (active)
3,O=c1c2ccccc2nc2sc(NS(=O)(=O)c3ccc4c(c3)CCC4)nn12,8.96 µM (active)
